# Inconclusive results are not listed. Calls of active or inactive are those of the source. The calls were made as follows, unless noted: active = hit-call score of the fitted dose curve at least 0.9, where 1 is the maximum; inconclusive = response in the unintended direction; inactive = score below 0.9.
# Columns and labels:
# [1] = CEETOX_H295R_PROG_noMTC: CeeTox H295R High-throughput Steroidogenesis Assay for Progesterone (PROG), maximum tolerated concentration (MTC) filtered results only (AID 2283920; active = hit-call score of the fitted dose curve at least 0.9, where 1 is the maximum; inactive = score below 0.9); conditions: actives raise or lower the signal
# Procedure, shortened: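 Progesterone synthesis in the human adrenal line H295R is measured by HPLC-MS/MS after 48 h chemical exposure following 48 h forskolin (10 uM) stimulation. Activity in either direction is fitted relative to DMSO.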
# [2] = CEETOX_H295R_ESTRONE_noMTC: CeeTox H295R High-throughput Steroidogenesis Assay for Estrone, maximum tolerated concentration (MTC) filtered results only (AID 2283921; active = hit-call score of the fitted dose curve at least 0.9, where 1 is the maximum; inactive = score below 0.9); conditions: actives raise or lower the signal
# Procedure, shortened: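 Estrone in spent medium, quantified by tandem MS following dansyl chloride derivatization, after 48 h chemical exposure (0.1% DMSO) of forskolin-prestimulated (10 uM, 48 h) H295R cells; concentrations not MTC-filtered, bidirectional fit against DMSO.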
# [3] = target: Thyroid hormone receptor alpha (Rattus norvegicus) + Thyroid hormone receptor beta (Rattus norvegicus) (UniProt P18113+P63059); experiment: TOX21_TR_LUC_GH3_Agonist_Followup: Tox21 GH3 Thyroid Hormone Receptor Agonism Luciferase Follow-Up Assay (AID 2283939)
# Thyroid hormone receptor alpha (Rattus norvegicus) + Thyroid hormone receptor beta (Rattus norvegicus), sequence (P63059 whole entry, looked up): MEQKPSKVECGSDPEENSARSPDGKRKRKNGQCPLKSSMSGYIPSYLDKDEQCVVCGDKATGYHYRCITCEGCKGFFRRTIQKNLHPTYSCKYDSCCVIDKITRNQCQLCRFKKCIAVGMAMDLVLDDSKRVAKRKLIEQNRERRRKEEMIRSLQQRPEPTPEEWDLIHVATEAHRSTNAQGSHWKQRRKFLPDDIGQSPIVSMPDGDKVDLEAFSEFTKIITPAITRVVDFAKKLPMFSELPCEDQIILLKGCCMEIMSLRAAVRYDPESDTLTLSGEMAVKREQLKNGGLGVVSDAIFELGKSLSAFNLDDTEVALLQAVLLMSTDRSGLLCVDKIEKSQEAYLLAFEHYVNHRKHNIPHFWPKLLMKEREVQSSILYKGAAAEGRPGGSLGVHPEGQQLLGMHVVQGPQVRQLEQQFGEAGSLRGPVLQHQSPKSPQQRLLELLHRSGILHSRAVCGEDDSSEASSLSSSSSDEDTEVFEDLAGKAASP
# Thyroid hormone receptor alpha (Rattus norvegicus) + Thyroid hormone receptor beta (Rattus norvegicus), sequence (P18113 whole entry, looked up): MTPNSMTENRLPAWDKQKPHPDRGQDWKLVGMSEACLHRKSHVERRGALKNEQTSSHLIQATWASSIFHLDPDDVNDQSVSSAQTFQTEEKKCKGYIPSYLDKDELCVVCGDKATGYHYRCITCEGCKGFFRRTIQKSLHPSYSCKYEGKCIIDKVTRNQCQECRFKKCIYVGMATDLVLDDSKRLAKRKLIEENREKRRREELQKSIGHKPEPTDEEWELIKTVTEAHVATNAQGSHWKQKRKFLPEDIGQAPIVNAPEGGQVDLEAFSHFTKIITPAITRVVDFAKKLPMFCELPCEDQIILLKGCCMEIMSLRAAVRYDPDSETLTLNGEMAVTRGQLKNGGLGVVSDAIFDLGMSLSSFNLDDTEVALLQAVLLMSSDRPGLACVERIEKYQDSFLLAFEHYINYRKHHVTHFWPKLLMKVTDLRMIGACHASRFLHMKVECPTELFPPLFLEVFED
# Procedure, shortened: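 Agonist-mode confirmatory run: 15 concentrations (5 nM to 92 uM final) on GH3 rat pituitary cells, 24 h at 37C/5% CO2, T3 as positive control. Luminescence read with ONE-Glo after 30 min.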
# [4] = target: PGR (gene 5241) (UniProt P06401); experiment: TOX21_PR_BLA_Followup_Agonist_ratio: Tox21 HEK293 Progesterone Receptor (PR) Agonism Beta-lactamase Follow-Up Assay, Ratio (AID 2283933)
# PGR (gene 5241), sequence (P06401 whole entry, looked up): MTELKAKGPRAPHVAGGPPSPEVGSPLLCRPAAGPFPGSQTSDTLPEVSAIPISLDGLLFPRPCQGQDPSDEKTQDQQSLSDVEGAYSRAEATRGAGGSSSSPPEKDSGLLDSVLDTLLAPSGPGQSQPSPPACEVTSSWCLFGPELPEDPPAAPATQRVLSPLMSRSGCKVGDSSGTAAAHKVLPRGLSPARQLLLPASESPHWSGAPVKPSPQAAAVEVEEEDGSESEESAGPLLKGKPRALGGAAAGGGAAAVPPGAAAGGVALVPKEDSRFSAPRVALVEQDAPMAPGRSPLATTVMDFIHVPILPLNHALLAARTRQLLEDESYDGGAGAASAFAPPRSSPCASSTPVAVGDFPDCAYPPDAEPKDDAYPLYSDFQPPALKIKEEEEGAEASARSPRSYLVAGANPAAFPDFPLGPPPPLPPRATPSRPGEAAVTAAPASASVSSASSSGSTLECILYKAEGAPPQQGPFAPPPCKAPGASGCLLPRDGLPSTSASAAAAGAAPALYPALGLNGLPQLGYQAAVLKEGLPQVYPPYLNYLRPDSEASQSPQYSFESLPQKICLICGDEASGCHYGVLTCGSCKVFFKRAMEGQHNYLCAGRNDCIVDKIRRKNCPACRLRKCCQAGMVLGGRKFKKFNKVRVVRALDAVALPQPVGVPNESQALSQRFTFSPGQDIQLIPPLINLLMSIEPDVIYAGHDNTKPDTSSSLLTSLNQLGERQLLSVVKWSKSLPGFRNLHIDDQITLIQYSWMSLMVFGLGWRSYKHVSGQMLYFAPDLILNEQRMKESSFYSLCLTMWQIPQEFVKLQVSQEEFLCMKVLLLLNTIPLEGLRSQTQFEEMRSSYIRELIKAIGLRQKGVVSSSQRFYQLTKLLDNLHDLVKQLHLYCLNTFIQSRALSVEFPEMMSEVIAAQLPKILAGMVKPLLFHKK
# Procedure, shortened: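 Cells were seeded and held 6 hr before compound addition, exposed for 16 hr at 37C, then given FRET substrate for 2 hr at room temperature. Agonism was scored from the blue/green substrate cleavage ratio against DMSO controls.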
# [5] = target: PGR (gene 5241) (UniProt P06401); experiment: TOX21_PR_BLA_Followup_Antagonist_ratio: Tox21 HEK293 Progesterone Receptor (PR) Antagonism Beta-lactamase Follow-Up Assay, Ratio (AID 2283934);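 also: PR-UAS-bla HEK293T cells stimulated with 1 nM R5020 agonist for 16 hr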
# Description: TOX21_PR_BLA_Followup is a secondary assay for specificity for the TOX21_PR_BLA_Agonist assay. To differentiate true PR agonists from cytotoxic substances, this follow up assay is multiplexed with a cell viability assay. The compounds were also tested for auto fluorescence that may interfere with the biological target readout resulting in potential false positives and/or negatives. To identify the compounds that stimulate PR signaling, a PR-UAS-bla GripTite cell line i.e. PR-UAS-bla HEK293T (Invitrogen, Carlsbad, CA, USA) containing a beta-lactamase reporter gene under the control of an UAS response element was used to screen Tox21 10K compound library. The cytotoxicity of the Tox21 compound library against the PR-bla cell line was tested in parallel by measuring the cell viability using CellTiter-Glo assay in the same wells. TOX21_PR_BLA_Followup_Antagonist_ratio is an assay readout measuring reporter gene via receptor activity and designed using inducible reporter (beta lactamase induction) detected with GAL4 b-lactamase reporter gene. The signal is derived from the ratio of cleaved (ch2) to uncleaved (ch1) reporter gene substrate used as the measure of target activity.Data from the assay component TOX21_PR_BLA_Followup_Antagonist_ratio was analyzed into 1 assay endpoint. This assay endpoint, TOX21_PR_BLA_Followup_Antagonist_ratio, was analyzed in the positive analysis fitting direction relative to DMSO as the negative control and baseline of activity. Using a type of inducible reporter, measures of receptor for gain-of-signal activity can be used to understand the reporter gene at the pathway-level as they relate to the gene NR3C3. Furthermore, this assay endpoint can be referred to as a primary readout, because this assay has produced multiple assay endpoints where this ratio serves a reporter gene function to understand target activity. To generalize the intended target to other relatable targets, this assay endpoint is annotated to the nuclear receptor intended target family, where the subfamily is steroidal.
# (§1) Assay Protocol: PR-UAS-bla HEK293T cells were dispensed at 3,000 cells/4 uL of assay medium containing 2% charcoal stripped FBS per well into black wall/clear-bottom 1536-well plates using a Multidrop Combi (ThermoFisher Scientific, Waltham, MA) dispenser. […] After the plates were incubated at room temperature for 2 hours, fluorescence intensity was measured by an Envision plate reader (PerkinElmer, Shelton, CT).
# [6] = TOX21_PR_BLA_Followup_Antagonist_viability: Viability Assessment in the Tox21 HEK293 Progesterone Receptor (PR) Antagonism Beta-lactamase Follow-Up Assay (AID 2283936);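 also: cells exposed to compound with R5020 agonist for 16 h; hits lower the luminescence signal meaning cytotoxicity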
# Procedure, shortened: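 PR-UAS-bla HEK293T cells in medium with 2% charcoal-stripped FBS were treated with compounds plus R5020 for 16 hr at 37C. After the beta-lactamase read, CellTiter-Glo was added to the same wells and luminescence read after 30 min at room temperature.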
# [7] = target: PGR (gene 5241) (UniProt P06401); experiment: TOX21_PR_LUC_Followup_Agonist: Tox21 HEK293 Progesterone Receptor (PR) Agonism Luciferase Follow-Up Assay (AID 2283937; active = hit-call score of the fitted dose curve at least 0.9, where 1 is the maximum; inactive = score below 0.9)
# Text: TOX21_PR_LUC_Followup is a secondary assay for specificity for the TOX21_PR_BLA_Agonist assay. To differentiate true PR agonists from cytotoxic substances, this follow up assay is multiplexed with a cell viability assay.TOX21_PR_LUC_Followup_Agonist is one of one assay component(s) measured or calculated from the TOX21_PR_LUC_Followup assay. It is designed to make measurements of luciferase induction, a form of inducible reporter, as detected with bioluminescence signals by CellTiter-Glo Luciferase-coupled ATP quantitation technologyData from the assay component TOX21_PR_LUC_Followup_Agonist was analyzed into 1 assay endpoint. This assay endpoint, TOX21_PR_LUC_Followup_Agonist, was analyzed in the positive analysis fitting direction relative to DMSO as the negative control and baseline of activity. Using a type of inducible reporter, gain-of-signal activity can be used to understand changes in the reporter gene as they relate to the gene NR3C3. Furthermore, this assay endpoint can be referred to as a primary readout, because the performed assay has only produced 1 assay endpoint. To generalize the intended target to other relatable targets, this assay endpoint is annotated to the nuclear receptor target family, where the subfamily is steroidal.
# Quality Control Precautions: Maintain cells below 85-90% confluence in culture medium. For assay purpose, the cells should be cultured in assay medium with 10% charcoal stripped FBS for 5 days with alternate day medium changed to fresh medium. […] Then 4 uL of ONE-Glo reagent (Promega, Madison, WI) was added to each plate using a BioRAPTR Flying Reagent Dispenser (FRD) workstation (Beckman Coulter, Indianapolis, IN, USA) and luminescence was quantified on a ViewLux (PerkinElmer, Shelton, CT) plate reader after 30 min incubation at room temperature.
# [8] = target: PGR (gene 5241) (UniProt P06401); experiment: TOX21_PR_LUC_Followup_Antagonist: Tox21 HEK293 Progesterone Receptor (PR) Antagonism Luciferase Follow-Up Assay (AID 2283938);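 also: curve fitted upward as signal gain over DMSO baseline despite antagonist label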
# Procedure, shortened: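 Cells are grown 5 days in charcoal-stripped-FBS assay medium, plated, left 5 h, then dosed with compound and incubated 16 h. ONE-Glo reagent is added and luminescence read after 30 min.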
# [9] = TOX21_PR_LUC_Followup_Antagonist_viability: Viability Assessment in the Tox21 HEK293 Progesterone Receptor (PR) Antagonism Luciferase Follow-Up Assay (AID 2283940)
# Procedure, shortened: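 HEK293-PR-A-luc, 3,000 cells/well; 5 h at 37C/0% CO2; compound pin transfer; 16 h incubation; CellTiter-Glo ATP luminescence, signal loss = cytotoxicity.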
# [10] = TOX21_PR_BLA_Followup_Agonist_viability: Viability Assessment in the Tox21 HEK293 Progesterone Receptor (PR) Agonism Beta-lactamase Follow-Up Assay (AID 2283935);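 also: signal loss means lower viability so actives are cytotoxic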
# Description: TOX21_PR_BLA_Followup is a secondary assay for specificity for the TOX21_PR_BLA_Agonist assay. To differentiate true PR agonists from cytotoxic substances, this follow up assay is multiplexed with a cell viability assay. The compounds were also tested for auto fluorescence that may interfere with the biological target readout resulting in potential false positives and/or negatives. To identify the compounds that stimulate PR signaling, a PR-UAS-bla GripTite cell line i.e. PR-UAS-bla HEK293T (Invitrogen, Carlsbad, CA, USA) containing a beta-lactamase reporter gene under the control of an UAS response element was used to screen Tox21 10K compound library. The cytotoxicity of the Tox21 compound library against the PR-bla cell line was tested in parallel by measuring the cell viability using CellTiter-Glo assay in the same wells. TOX21_PR_BLA_Followup_Agonist_viability is a component of the TOX21_PR_BLA_Followup_Agonist assay. This component measures cell viability using the CellTiter-Glo Luciferase-coupled ATP quantitation.TOX21_PR_BLA_Followup_Agonist_viability used a type of viability reporter where loss-of-signal activity can be used to understand changes in the cell viability. Furthermore, this assay endpoint can be referred to as a secondary readout, because this assay has produced multiple assay endpoints where this one serves a viability function. […]
# as §1, with “cells/5” for “cells/4”, “Then 1 uL of LiveBLAzer B/G FRET substrate was added using a Flying Reagent Dispenser (FRD, Aurora Discovery, San Diego, CA),” for “After”, “hours, and” for “hours,”, “CT). For cell viability readout that measures cytotoxicity, 4 uL/well of CellTiter-Glo reagent was added into the assay plates using a FRD. […]” for “CT).”
structure (smiles),measurement,setting,value
COC(=O)c1ccccc1C(=O)O,outcome,[1],inactive
same,outcome,[2],inactive
CCNc1nc(N)nc(Cl)n1,outcome,[3],inactive
CCCN(CCC)C(=O)SCC,outcome,[3],inactive
CCCCC(CC)COC(=O)c1ccccc1C(=O)O (configuration not stated),outcome,[1],inactive
O=C(c1ccc(O)cc1O)c1ccc(O)cc1O,outcome,[4],inactive
same,AC50,[5],58.1 µM (active)
same,outcome,[6],inactive
same,outcome,[7],inactive
same,AC50,[8],68.3 µM (active)
same,outcome,[9],inactive
COC(=O)c1ccc(I)cc1S(=O)(=O)NC(=O)Nc1nc(C)nc(OC)n1,outcome,[3],inactive
C[C@]12CC[C@@H]3c4ccc(O)cc4C[C@@H](CCCCCCCCCS(=O)CCCC(F)(F)C(F)(F)F)[C@H]3[C@@H]1CC[C@@H]2O (some centres not stated),outcome,[4],inactive
same,AC50,[5],4.06 µM (active)
same,outcome,[7],inactive
same,AC50,[8],5.78 µM (active)
same,outcome,[9],inactive
CC(C)(c1ccc(O)cc1)c1ccc(O)cc1,outcome,[4],inactive
same,AC50,[5],32.9 µM (active)
same,outcome,[10],inactive
same,outcome,[6],inactive
same,outcome,[7],inactive
same,AC50,[8],33.3 µM (active)
same,outcome,[9],inactive
C[C@]12C[C@H](O)[C@H]3[C@@H](CCC4=CC(=O)CC[C@@]43C)[C@@H]1CC[C@@H]2C(=O)CO,outcome,[10],inactive
same,outcome,[6],inactive
same,outcome,[8],inactive
CC(C)CCCCCCc1ccc(O)cc1,outcome,[5],inactive
same,outcome,[10],inactive
same,outcome,[6],inactive
same,outcome,[8],inactive
same,outcome,[9],inactive

# Source: PubChem BioAssay (EPA / NIEHS)
